Results as given in PubChem BioAssay AID1159580 (chemical genetic matrix, 2015).
Several values for one entry are separate records, joined by “and”; a condition that tells them apart may be missing. Identical values can stand only once. About 2,000 (36%) of roughly 5,500 compounds were called active. Another 18% or so got no clear call; they are omitted. No stated cut-off is given here; in the data, active means normalized growth mostly below about 0.91 (no sharp cut-off); inconclusive means no clear call, values can overlap the other calls; inactive means mostly above about 0.92. The list shows a part of the results.

Test: chemical genetic growth profiling, strain panel (AID 1159580);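 further: tested at 20 µM; growth read once vehicle control cultures reached saturation at 30 °C; 1 = growth at the plate median or of vehicle wells; lower values mean less growth of the strain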
Conditions: S. cerevisiae deletion strains, growth OD

Measured: normalized growth

CCCc1ncc(C[n+]2ccccc2C)c(N)n1
inactive: locus YAL021C, strain ccr4, active compounds read low 0.94 | locus YAL026C, strain drs2, active compounds read low 0.999 | locus YAL030W, strain snc1, active compounds read low 0.991 | locus YBL061C, strain skt5, active compounds read low 0.976 | locus YBR009C, strain hhf1, active compounds read low 1.03 | locus YBR021W, strain FUR4, active compounds read low 1.06 | locus YBR023C, strain chs3, active compounds read low 0.999 | locus YBR171W, strain sec66, active compounds read low 0.969 | locus YBR229C, strain ROT2, active compounds read low 1 | locus YBR231C, strain swc5, active compounds read low 0.966 | locus YBR279W, strain paf1, active compounds read low 1.01 | locus YCL011C, strain gbp2, active compounds read low 1 | locus YCL016C, strain dcc1, active compounds read low 1.01 | locus YCL029C, strain bik1, active compounds read low 1 | locus YCL069W, strain vba3, active compounds read low 0.981 | locus YCR088W, strain abp1, active compounds read low 0.992 | locus YDL005C, strain med2, active compounds read low 0.929 | locus YDL035C, strain GPR1, active compounds read low 1.01 | locus YDL040C, strain nat1, active compounds read low 0.967 | locus YDL074C, strain BRE1, active compounds read low 0.99 | locus YDL101C, strain DUN1, active compounds read low 1 | locus YDL134C, strain PPH21, active compounds read low 0.996 | locus YDL185W, strain tfp1, active compounds read low 1.01 | locus YDL192W, strain arf1, active compounds read low 0.999 | locus YDR001C, strain nth1, active compounds read low 0.987 | locus YDR069C, strain doa4, active compounds read low 0.983 | locus YDR101C, strain arx1, active compounds read low 1.01 | locus YDR137W, strain rgp1, active compounds read low 0.998 | locus YDR159W, strain sac3, active compounds read low 0.995 | locus YDR162C, strain NBP2, active compounds read low 1.01 | locus YDR195W, strain ref2 0.932 | locus YDR297W, strain sur2, active compounds read low 0.999 | locus YDR318W, strain mcm21, active compounds read low 0.995 | locus YDR334W, strain swr1, active compounds read low 0.992 | locus YDR335W, strain msn5, active compounds read low 0.99 | locus YDR388W, active compounds read low 0.997 | locus YDR392W, strain spt3, active compounds read low 1.08 | locus YDR502C, strain sam2, active compounds read low 0.993 | locus YEL003W, strain gim4, active compounds read low 0.983 | locus YEL037C, strain rad23, active compounds read low 0.984 | locus YEL061C, strain CIN8 (second series), active compounds read low 0.988 | locus YEL061C, strain CIN8, active compounds read low 1 | locus YER015W, strain faa2, active compounds read low 0.992 | locus YER016W, strain bim1, active compounds read low 1.02 | locus YER110C, active compounds read low 0.99 | locus YER111C, strain swi4, active compounds read low 0.983 | locus YER155C, strain BEM2 (second series), active compounds read low 0.975 | locus YER155C, strain BEM2, active compounds read low 0.991 | locus YER167W, strain BCK2, active compounds read low 0.991 | locus YFR010W, strain ubp6, active compounds read low 0.99 | locus YGL078C, strain dbp3, active compounds read low 0.988 | locus YGL086W, strain mad1, active compounds read low 0.984 | locus YGL167C, strain pmr1, active compounds read low 0.961 | locus YGL173C, strain kem1, active compounds read low 0.947 | locus YGL227W, strain vid30, active compounds read low 0.988 | locus YGL240W, strain doc1, active compounds read low 0.96 | locus YGL248W, strain PDE1, active compounds read low 0.983 | locus YGL253W, strain hxk2, active compounds read low 1.01 | locus YGR078C, strain PAC10, active compounds read low 0.983 | locus YGR135W, strain pre9, active compounds read low 0.984 | locus YGR229C, strain SMI1, active compounds read low 0.997 | locus YGR252W, strain gcn5, active compounds read low 0.967 | locus YHR013C, strain ard1, active compounds read low 0.986 | locus YHR027C, strain rpn1, active compounds read low 0.997 | locus YHR030C, strain SLT2, active compounds read low 1 and 1.11 | locus YHR079C, strain IRE1 (second series), active compounds read low 0.998 | locus YHR079C, strain IRE1, active compounds read low 1.04 | locus YHR094C, strain hxt1, active compounds read low 0.994 | locus YHR129C, strain ARP1, active compounds read low 1 | locus YHR142W, strain chs7, active compounds read low 0.976 | locus YHR200W, strain rpn10, active compounds read low 0.995 | locus YIL066C, strain RNR3, active compounds read low 1.02 | locus YIL073C, strain SPO22, active compounds read low 0.975 | locus YIL125W, strain kgd1, active compounds read low 0.986 | locus YIR030C, strain dcg1, active compounds read low 1.02 | locus YJL092W, strain hpr5, active compounds read low 0.959 | locus YJL095W, strain BCK1 (second series), active compounds read low 0.95 | locus YJL095W, strain BCK1, active compounds read low 1.03 and 1.04 | locus YJL115W, strain asf1, active compounds read low 0.981 | locus YJL129C, strain trk1, active compounds read low 0.966 | locus YJL134W, strain LCB3, active compounds read low 1.01 | locus YJL154C, strain vps35, active compounds read low 0.972 | locus YJL164C, strain tpk1, active compounds read low 1.01 | locus YJL166W, strain qcr8, active compounds read low 0.941 | locus YJL168C, strain set2, active compounds read low 1 | locus YJL187C, strain SWE1 (second series), active compounds read low 0.988 | locus YJR043C, strain POL32, active compounds read low 0.989 | locus YJR066W, strain TOR1, active compounds read low 0.993 | locus YJR075W, strain HOC1, active compounds read low 0.988 | locus YKL009W, strain mrt4, active compounds read low 0.958 | locus YKL068W, active compounds read low 0.995 | locus YKL085W, strain MDH1 (second series), active compounds read low 0.983 | locus YKL085W, strain MDH1, active compounds read low 0.983 | locus YKL160W, strain elf1, active compounds read low 0.981 | locus YKL190W, strain CNB1, active compounds read low 1.01 | locus YKR001C, strain vps1, active compounds read low 1 | locus YKR091W, strain srl3, active compounds read low 0.964 | locus YLL001W, strain dnm1, active compounds read low 0.931 | locus YLL026W, active compounds read low 0.983 | locus YLL041C, strain sdh2, active compounds read low 0.991 | locus YLR027C, strain aat2, active compounds read low 0.983 | locus YLR039C, strain RIC1, active compounds read low 0.944 | locus YLR058C, strain SHM2, active compounds read low 1.01 | locus YLR102C, strain apc9, active compounds read low 0.995 | locus YLR113W, strain HOG1, active compounds read low 1.05 | locus YLR221C, strain rsa3, active compounds read low 1.02 | locus YLR258W, strain gsy2, active compounds read low 0.991 | locus YLR262C, strain YPT6 (second series), active compounds read low 0.951 | locus YLR262C, strain YPT6, active compounds read low 0.988 | locus YLR268W, strain sec22, active compounds read low 0.985 | locus YLR320W, strain mms22, active compounds read low 1.01 | locus YLR330W, strain CHS5, active compounds read low 1.01 | locus YLR342W, strain FKS1 (second series), active compounds read low 0.999 | locus YLR342W, strain FKS1, active compounds read low 0.958 | locus YLR357W, strain rsc2, active compounds read low 0.977 | locus YLR370C, strain arc18, active compounds read low 0.997 | locus YLR371W, strain rom2, active compounds read low 0.996 | locus YLR384C, strain iki3, active compounds read low 0.976 | locus YLR418C, strain cdc73, active compounds read low 0.977 | locus YML016C, strain PPZ1, active compounds read low 1.01 | locus YML032C, strain rad52, active compounds read low 0.988 | locus YML120C, strain ndi1, active compounds read low 0.98 | locus YML124C, strain tub3, active compounds read low 0.989 | locus YMR058W, strain fet3, active compounds read low 0.975 | locus YMR078C, strain ctf18, active compounds read low 0.999 | locus YMR125W, strain sto1, active compounds read low 0.969 | locus YMR129W, active compounds read low 0.986 | locus YMR205C, strain PFK2, active compounds read low 0.982 | locus YMR223W, strain ubp8, active compounds read low 0.997 | locus YMR231W, strain pep5, active compounds read low 0.978 | locus YMR307W, strain GAS1, active compounds read low 1.06 | locus YNL067W, strain RPL9B, active compounds read low 0.992 | locus YNL071W, strain lat1, active compounds read low 0.995 | locus YNL153C, strain GIM3, active compounds read low 0.987 | locus YNL183C, strain NPR1, active compounds read low 0.988 | locus YNL209W, strain ssb2, active compounds read low 0.993 | locus YNL233W, strain BNI4, active compounds read low 1.01 | locus YNL248C, strain rpa49, active compounds read low 0.995 | locus YNL250W, strain rad50, active compounds read low 0.994 | locus YNL271C, strain bni1, active compounds read low 1 | locus YNL298W, strain CLA4, active compounds read low 0.995 | locus YNL307C, strain MCK1, active compounds read low 0.992 | locus YNL322C, strain KRE1 (second series), active compounds read low 0.961 | locus YNR049C, strain mso1, active compounds read low 0.987 | locus YNR052C, strain pop2, active compounds read low 0.999 | locus YOL012C, strain htz1 0.884 | locus YOL147C, strain pex11, active compounds read low 0.994 | locus YOR001W, strain rrp6, active compounds read low 0.979 | locus YOR061W, strain CKA2, active compounds read low 1.01 | locus YOR069W, strain VPS5, active compounds read low 1 | locus YOR070C, strain gyp1, active compounds read low 0.992 | locus YOR080W, strain dia2, active compounds read low 0.965 | locus YOR083W, strain WHI5, active compounds read low 0.94 | locus YOR106W, strain vam3, active compounds read low 0.945 | locus YOR136W, strain idh2, active compounds read low 0.983 | locus YOR144C, strain elg1, active compounds read low 0.989 | locus YOR184W, strain ser1, active compounds read low 0.993 | locus YOR231W, strain MKK1, active compounds read low 1.04 | locus YOR265W, strain rbl2, active compounds read low 0.987 | locus YOR270C, strain vph1, active compounds read low 1 | locus YOR290C, strain snf2, active compounds read low 1.01 | locus YOR316C, strain cot1, active compounds read low 0.997 | locus YPL051W, strain arl3, active compounds read low 0.998 | locus YPL055C, strain LGE1, active compounds read low 1.01 | locus YPL078C, strain atp4, active compounds read low 0.954 | locus YPL106C, strain sse1, active compounds read low 1 | locus YPL240C, strain hsp82, active compounds read low 0.985 | locus YPL256C, strain CLN2, active compounds read low 1.08 | locus YPR119W, strain clb2, active compounds read low 0.998 | locus YPR141C, strain kar3, active compounds read low 0.976 | locus YPR163C, strain tif3, active compounds read low 0.987 | locus YPR167C, strain met16, active compounds read low 0.991 | strain wtn01, active compounds read low 0.973
